Most compounds without a hit are left out; they make up all but 2% or so of the library.
FUS suppressor: qHTS for Suppressors of FUS Proteinopathy: Primary screen using FUS-linked yeast assay | S. cerevisiae FUS-expressing, growth rescue, OD600, 24 h | Potency, µM (series often up to 76.6 µM), most hits filed as activators | actives 0.24% (n = 390,000) | AID 1347120, 2019;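 note: plate controls were DMSO vehicle for no effect and reference control for full effect; nearly all actives have a fitted effect of over 55% in size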
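Absorbance at 600 nm, taken 24hr after compound addition, measured rescue of FUS-yeast growth at 30C. Induction used 2% galactose with seeding at OD 0.005. Controls: CP55940 from 92uM final, DMSO only.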
MBNL1 CUG block: qHTS Assay for Inhibitors of MBNL1-poly(CUG) RNA binding | TR-FRET MBNL1-His/biotin-(CUG)12 binding, 665/545 ratio | actives 0.036% (n = 280,000) | AID 2675, 2010 | Potency, µM (highest dose often 57.5 µM), for inactives: at the highest dose activity change, negative = inhibition, usual class: inhibitors; active = well fitted inhibition curve with a large enough effect in the signal ratio, with a control signal flat, not every such curve was filed as active; inconclusive = small, poorly fitted or top-dose-only effect, or effect the other way, or a change in a side signal; inactive = no such curve, though single readings can be large or run the other way; the % refers to the signal ratio; note: % is set by controls: 0 for no effect and ±100 for the full control effect
Target sequence (Q9NR56 whole entry, looked up): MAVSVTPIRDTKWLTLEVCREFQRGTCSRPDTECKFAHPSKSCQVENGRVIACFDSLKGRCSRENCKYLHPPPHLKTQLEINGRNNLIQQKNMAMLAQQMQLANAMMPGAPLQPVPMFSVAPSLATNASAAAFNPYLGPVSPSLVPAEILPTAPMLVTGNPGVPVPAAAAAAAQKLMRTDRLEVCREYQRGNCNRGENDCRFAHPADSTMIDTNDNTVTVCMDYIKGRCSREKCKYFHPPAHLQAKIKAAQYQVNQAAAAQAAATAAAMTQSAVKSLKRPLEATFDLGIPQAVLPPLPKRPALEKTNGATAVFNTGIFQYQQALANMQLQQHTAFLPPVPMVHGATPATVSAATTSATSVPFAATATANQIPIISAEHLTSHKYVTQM
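Compound titration spanned 92 nM–58 uM against the MBNL1-His/biotin-(CUG)12 complex. After 60 min at room temperature with 5 nM streptavidin-XL665 and 0.055 ng/ul terbium anti-His, ratiometric 665/545 nm emission (Ex 340 nm) normalized to controls.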
Abeta rescue: qHTS for compounds that reverse cellular toxicity of Amyloid beta (A-beta) peptide in yeast: Primary Screen. yeast expressing A-beta42, growth rescue, OD600, 48 h; response scale: 0% DMSO, 100% iron-clioquinol control. Potency, µM (highest dose often 46.1 µM), usual class: activators. actives 0.063% (n = 410,000). AID 1347071, 2019; note: nearly all actives have a fitted effect of over 55% in size
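Yeast A-beta toxicity model in growth medium with pinned compounds, 48 h at 30 C; growth read as absorbance at 600 nm. Normalized to FeCl3/clioquinol equimolar mix (positive) and DMSO (negative).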
Glioma ERSR ind: qHTS for Inducers of the Endoplasmic Reticulum Stress Response (ERSR) in Human Glioma: qHTS | U87-MG GRP78 promoter luciferase reporter, 16 h | Potency, µM, for the others: at the highest dose activation, hits mostly activators | actives 0.02% (n = 420,000) | AID 602332, 2012; note: series mostly up to about 76 µM; % of control where 0% means no effect; nearly all actives have a fitted effect of over 35% in size
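Stably transfected U87-MG glioma cells carrying a GRP78-based luciferase sensor; 16 h compound incubation. Luminescence end-point read 10 min after Bright-Glo addition at room temperature.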
TDP43 rescue: qHTS of TDP-43 Inhibitors. Potency, µM (titrated, usually from 46.1 µM), without a hit: at the top dose growth rescue (activation), usual class: activators. AID 652104, 2013. TDP-43 expressing yeast growth rescue, BacTiter-Glo, 24 h. actives 1.8% (n = 410,000); note: % of control where 0% means no effect; nearly all actives have a fitted effect of over 50% in size
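In this qHTS, compounds that restore growth of yeast expressing TDP-43 appear as activators. Cells (OD600=0.02, galactose medium, raffinose-pregrown) are incubated with compound 24 hr at 30 deg C and growth is quantified by BacTiter-Glo.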
aSyn yeast inh: qHTS of alpha-syn Inhibitors. Yeast expressing alpha-synuclein, growth rescue, BacTiter-Glo, 24 h. Potency, µM (highest dose often 46.1 µM), for inactives: top-dose growth rescue (activation), most hits filed as activators. actives 0.14% (n = 370,000); note: % of control where 0% means no effect; nearly all actives have a fitted effect of over 65% in size
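Galactose-induced alpha-syn yeast (OD600=0.02, raffinose-pregrown) + pinned cpd, 24 hr, 30 deg C; growth by BacTiter-Glo luminescence. Growth restoration scores as activation.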
An asterisk follows results filed as active; [ ] = another dose, or the depositor's remark. Unless noted, calls come from the whole dose curve; as a rule, active = well fitted curve in the direction sought with a large enough effect; inconclusive = small, poorly fitted or top-dose-only effect, or another doubt; inactive = no such curve, though single readings can be large; an effect the other way counts as inactive or inconclusive. Potency is the fitted concentration of half-maximal effect.

For CCC(C)NC(=O)CNc1nnnn1-c1ccccc1 (configuration not stated) the results were FUS suppressor inactive.
Screening Cc1nn(-c2ccccc2)c(Cl)c1CN(C(=O)CCl)c1cccc2ccccc12 returned FUS suppressor inactive, MBNL1 CUG block 0%, Abeta rescue inactive, Glioma ERSR ind -14%, TDP43 rescue 18µM* and aSyn yeast inh 9%.
Screening CCCCNC[C@@]12CO[C@H](c3ccc(Cl)cc3)N1[C@@H](c1ccc(Cl)cc1)SC2 returned FUS suppressor inactive.
C[C@H]1[C@@H](C(=O)N2CCCC2)Cc2nc3ccccc3nc2C[C@@H]1c1ccccc1 was read as FUS suppressor inactive.
Screening Cc1ccc2cc(C#N)c(N3CCCN(S(=O)(=O)c4ccccc4)CC3)nc2c1C returned FUS suppressor 6.3µM*, Abeta rescue inactive, Glioma ERSR ind 2%, TDP43 rescue -13% and aSyn yeast inh 9%.
`CCc1ccc(C2=CC(c3cccc(OC)c3OC)n3c(nc4ccccc43)N2)cc1` (configuration not stated) gave FUS suppressor inactive, Abeta rescue inactive, Glioma ERSR ind -4% and TDP43 rescue 1%.
Screening C[C@H]1[C@H](NC(=O)c2cccc(Cl)c2)CC[C@@]23CCCN2C(=O)CCC[C@@H]13 returned FUS suppressor inactive.
For C=CCN1[C@H](CC(C)C)COc2cccc(N3CCSCC3)c2S1(=O)=O the results were FUS suppressor inactive.
For S=C(Nc1ccccc1Oc1ccccc1)Nc1cccc(Cl)c1Cl the results were MBNL1 CUG block inconclusive, Abeta rescue inactive, Glioma ERSR ind -6%, TDP43 rescue 22µM* and aSyn yeast inh -6%.
For O=C(c1cnn(-c2nccc(-c3ccccc3C(F)(F)F)n2)c1C1CC1)N1CCN(CCO)CC1 the results were Glioma ERSR ind -2%.
For COc1cc(C2C(C(=O)c3cc4ccccc4o3)=C(O)C(=O)N2CCN2CCOCC2)ccc1OCCC(C)C (configuration not stated) the results were FUS suppressor 28µM*, MBNL1 CUG block 43%, Abeta rescue inactive, Glioma ERSR ind -2%, TDP43 rescue 11% and aSyn yeast inh 3%.
`Cc1c(C(=O)NCCSCc2ccc(Cl)cc2Cl)cccc1[N+](=O)[O-]` gave FUS suppressor inactive, MBNL1 CUG block 5%, Abeta rescue inactive, Glioma ERSR ind -8%, TDP43 rescue 14µM* and aSyn yeast inh 25%.
Screening COc1ccccc1OCCOc1ccc(/C=C2/C(=N)N3OC(C)=CC3=NC2=O)cc1OC returned FUS suppressor inactive, MBNL1 CUG block -2%, Abeta rescue inactive, Glioma ERSR ind -2%, TDP43 rescue 0% and aSyn yeast inh 1%.
COc1ccc(-c2cc(C(=O)NN=C/C(C)=C/c3ccccc3)[nH]n2)cc1 was read as FUS suppressor inactive.
Screening CC(C)(Oc1ccc(Cl)cc1)C(=O)Nc1nc2ccc(S(C)(=O)=O)cc2s1 returned FUS suppressor inconclusive, Abeta rescue inactive, Glioma ERSR ind -1% and TDP43 rescue 13µM*.
For COc1ccc(-c2nc(C)c(CCNS(=O)(=O)c3cc(Cl)ccc3Cl)s2)cc1 the results were FUS suppressor inconclusive, Abeta rescue inactive, Glioma ERSR ind -2%, TDP43 rescue 25µM* and aSyn yeast inh inconclusive.
Screening Cc1cc(-c2ccnc(-n3ncc(C(=O)N4CCCCC4c4cccnc4)c3C3CC3)n2)c(C)s1 (configuration not stated) returned Glioma ERSR ind -4%.
For O=C(CSc1cccc[n+]1[O-])c1ccccc1Br the results were FUS suppressor inactive, MBNL1 CUG block -2%, Abeta rescue inconclusive, Glioma ERSR ind inconclusive, TDP43 rescue 35µM* and aSyn yeast inh inconclusive.
O=C(Nc1cccnc1)c1ccc([N+](=O)[O-])s1 was read as FUS suppressor inactive, Abeta rescue inactive, Glioma ERSR ind -6%, TDP43 rescue 13µM* and aSyn yeast inh -6%.
For N/C(=N\OC(=O)c1ccccc1Cl)c1ccc(Cl)cc1 the results were FUS suppressor inactive, MBNL1 CUG block -3%, Abeta rescue inactive, Glioma ERSR ind 6%, TDP43 rescue inconclusive and aSyn yeast inh -65%.
`CCCCn1cnc2c(SCc3ccccc3F)nc(N)nc21` gave Abeta rescue inactive, Glioma ERSR ind 1%, TDP43 rescue 18µM* and aSyn yeast inh 7%.
CCOC(=O)c1cc2c(=O)n3ccccc3nc2n(Cc2ccco2)c1=NC(=O)c1cccnc1 was read as FUS suppressor 32µM*, MBNL1 CUG block inconclusive, Abeta rescue inactive, Glioma ERSR ind -2%, TDP43 rescue -1% and aSyn yeast inh 0%.
Screening Cc1ccc(NC(=S)NC(=O)C2CCCC2)c(Br)c1 returned FUS suppressor inactive, Abeta rescue inconclusive, Glioma ERSR ind 4%, TDP43 rescue 14µM* and aSyn yeast inh 1%[1.84 µM].
Screening COc1ccccc1C(=O)N[C@@H]1c2ccccc2C2(CCN(Cc3nccs3)CC2)[C@H]1OC returned Glioma ERSR ind -4%.
